The target in the assay is CD276, Q5ZPR3.

Values without a mark were called inactive. No rule for the calls is given here.

Sequence of CD276, Q5ZPR3 (Q5ZPR3 whole entry): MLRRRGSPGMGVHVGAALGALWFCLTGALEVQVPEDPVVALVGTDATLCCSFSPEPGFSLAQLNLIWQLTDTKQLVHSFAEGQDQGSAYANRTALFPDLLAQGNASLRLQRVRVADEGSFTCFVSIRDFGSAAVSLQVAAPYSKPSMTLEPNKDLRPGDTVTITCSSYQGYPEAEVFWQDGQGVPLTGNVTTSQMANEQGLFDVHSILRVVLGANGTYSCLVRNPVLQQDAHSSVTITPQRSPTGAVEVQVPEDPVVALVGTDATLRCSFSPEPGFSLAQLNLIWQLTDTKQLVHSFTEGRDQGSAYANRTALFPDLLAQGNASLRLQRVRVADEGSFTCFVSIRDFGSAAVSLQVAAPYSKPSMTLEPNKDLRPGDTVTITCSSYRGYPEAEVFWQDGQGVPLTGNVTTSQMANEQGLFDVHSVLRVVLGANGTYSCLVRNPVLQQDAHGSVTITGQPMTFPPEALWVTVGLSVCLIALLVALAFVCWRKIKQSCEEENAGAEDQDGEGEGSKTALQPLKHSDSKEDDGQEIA

B1: design_612_bdadb936-3f14-48ad-830f-718e38d81c30_88_dldesign_0_cycle1_af2pred (protein)
chain: AAAAAAGEAALARLETEGAAAAAAAAADPAAAGEEIERVLALQAEVARAHPSVAAEAAAIARRYNAAIARAVVAA
In the case of B1, the “binding in a display sort” value was “not found”.

B2: design_612_bdadb936-3f14-48ad-830f-718e38d81c30_198_dldesign_0_cycle1_af2pred (protein)
chain: DAAVAQGQKLRDAALAALAAATTLAQFNAAAQQGLAALAQITALIVAHPEAGPQLQKLAAEVLAAIEAARARALAA
With B2, the “binding in a display sort” value is “not found”.

B3: design_611_394c5ea9-a0d3-47c4-9d48-89ba6a28fdd0_2077_dldesign_0_cycle1_af2pred (protein)
chain: ASEELLKEAVTLNMRLAVEFPEVAKYARAAAHYLMAGDAEKAVESAEKMLEEAKKAGPEAAALAEKALKATKAAAADQAAER
As to B3, the “binding in a display sort” value is “not found”.

B4: design_611_394c5ea9-a0d3-47c4-9d48-89ba6a28fdd0_1683_dldesign_0_cycle1_af2pred (protein)
chain: DEAEELVRLVEEARALAIDPATRGQGVTLFLLVGIRSGPAVRAAAVEAARAAREAAALPPEERARRLEELAARVIAAIRAEA
Consider B4, for which the “binding in a display sort” value is “not found”.

B5: design_612_bdadb936-3f14-48ad-830f-718e38d81c30_35_dldesign_0_cycle1_af2pred (protein)
chain: SEAEKEAAKAEVRALGAQALDVALRAAARQGAPVAELAAVVQQISQLVDQGIALVEKGDLEAGLALAQQALQLAQQFAA
As to B5, the “binding in a display sort” value is “not found”.

B6: design_611_394c5ea9-a0d3-47c4-9d48-89ba6a28fdd0_2429_dldesign_0_cycle1_af2pred (protein)
chain: GPERAELLRNAARQAEEAIRKGDESPDGVLYYTAAALIVANAIGDPELRAKAQAAAALSPEEARKVAEELRELALERARELA
Consider B6, for which the “binding in a display sort” value is “not found”.

B7: design_611_394c5ea9-a0d3-47c4-9d48-89ba6a28fdd0_2413_dldesign_0_cycle1_af2pred (protein)
chain: TAEQVEKLKERAIERLKKAAELDKEAAEELLKLYEEMKKVSENLGEAALLAAKAAAIAKNPEARALASQALADLSQAAILAAA
For B7, the “binding in a display sort” value is “not found”.

B8: design_611_394c5ea9-a0d3-47c4-9d48-89ba6a28fdd0_1995_dldesign_0_cycle1_af2pred (protein)
chain: AELAKQIAKKVMETAIKIAEEETPEAGIEAGKRAAMTAVALGDLETAEETIERVVEIARKKDPEAAERAREELEAAYARALAAVAAS
In the case of B8, the “binding in a display sort” value was “not found”.

B9: design_611_394c5ea9-a0d3-47c4-9d48-89ba6a28fdd0_1679_dldesign_0_cycle1_af2pred (protein)
chain: GEELEKAKEEAEKLTDLAKALAAQGTPLGKAAANAMSDSAVKIVLDTAKKLGKEEEGKKYADEIKAATAAALAA
For B9, the “binding in a display sort” value is “not found”.

B10: design_611_394c5ea9-a0d3-47c4-9d48-89ba6a28fdd0_2213_dldesign_0_cycle1_af2pred (protein)
chain: GQELLAQAQKELKEGKALMKEGKYKEALAKFTQAANLAAKAAAAYADQPIAKQANAVLAEAVENMAKAQALID
With B10, the “binding in a display sort” value is “not found”.

B11: design_611_394c5ea9-a0d3-47c4-9d48-89ba6a28fdd0_1682_dldesign_0_cycle1_af2pred (protein)
chain: SAALEELREKGKAEANALISASMKAAAAGLAGDAATAAAAAATIEANAKEAKEKAKEYPEAKEYYEKAAKVNTQLAEGAKLL
Consider B11, for which the “binding in a display sort” value is “not found”.

B12: design_611_394c5ea9-a0d3-47c4-9d48-89ba6a28fdd0_2003_dldesign_0_cycle1_af2pred (protein)
chain: GELKEQTAQLLETAIQAAKLSAKQAQAAIKAATIAGSQSPETKEISEEYGKKAIEAAKKSAEEAQKVIKEWLKLVKE
Consider B12, for which the “binding in a display sort” value is “not found”.

B13: design_611_394c5ea9-a0d3-47c4-9d48-89ba6a28fdd0_2254_dldesign_0_cycle1_af2pred (protein)
chain: GKEEAQKLVEEAREAAKKAKEYTAKALAEDLEAEGAKSWAALNEALAKASQAAQLDPELGSAAIAEVVETAKEIKEKLDAAKAA
As for B13, the “binding in a display sort” value is “not found”.

B14: design_611_394c5ea9-a0d3-47c4-9d48-89ba6a28fdd0_2343_dldesign_0_cycle1_af2pred (protein)
chain: AQALADQQLIATVKAALKNAEELYKKDKKAGAKAFAAAAEVAKLAIEGSSAAAKPELKALEKKAKENEKKAKEDA
For the molecule B14, the “binding in a display sort” value was “not found”.

B15: design_611_394c5ea9-a0d3-47c4-9d48-89ba6a28fdd0_1764_dldesign_0_cycle1_af2pred (protein)
chain: MLAEEARKYAEKGAEGEDSEEWFAKAAELYAQALLTSEEEARATFEALREVAERYPEKAEKVYAAISRGVQLAAQQAL
As for B15, the “binding in a display sort” value was “not found”.

B16: design_611_394c5ea9-a0d3-47c4-9d48-89ba6a28fdd0_2334_dldesign_0_cycle1_af2pred (protein)
chain: MTPAEAQLQAGEVFLRAAEQALKAGNYESAIKLAELAIEAAKQAKKLAKAAGDEATAKKAEEVEKKAKEVLKKAKE
For the molecule B16, the “binding in a display sort” value was “not found”.

B17: design_611_394c5ea9-a0d3-47c4-9d48-89ba6a28fdd0_1623_dldesign_0_cycle1_af2pred (protein)
chain: SAEVLAAAEKLVEIGELARKAAEAFPELAEKAAEAANLAALGLAKLASGATAAEGKKAMEKAEELAKELKKAL
With B17, the “binding in a display sort” value is “not found”.

B18: design_611_394c5ea9-a0d3-47c4-9d48-89ba6a28fdd0_2091_dldesign_0_cycle1_af2pred (protein)
chain: RAALEEALAKARELAEKVGEEDPEVAKEVLELIDKAAATSPATGLYYLLQALELMSRYAKESGSEVAREAAEALRAAVAIWSRLAIA
Turning to B18, the “binding in a display sort” value was “not found”.

B19: design_611_394c5ea9-a0d3-47c4-9d48-89ba6a28fdd0_1787_dldesign_0_cycle1_af2pred (protein)
chain: AAAAIAAATTGMNIAKKNANTLLAQAEATGNAGLADAAKVAADIVKANAKAAAKLADADTGAALVKDAEDFAKATNAKIAAVKAKA
In the case of B19, the “binding in a display sort” value was “not found”.
